Assay outcomes deposited in PubChem by National Center for Advancing Translational Sciences (NCATS).
Shown are actives, neighbours in structure and some others; about 2.9% of the full set was active somewhere.
Integrin act MD: integrin-mediated muscular dystrophy alleviation activation. alpha7betagal myoblasts, beta-gal FDG fluorescence, 48 h. AID 624291. 350,000 tested, 0.064% active. Potency, µM (top dose mostly 38.3 µM), for the others: at the top dose activation, actives largely listed as activators; active = well fitted activation curve with a large enough effect; inconclusive = small, poorly fitted or top-dose-only effect; inactive = no such curve, though single readings can be large or run the other way;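 also: potency is read from the fitted curve at half-maximal effect; 100% = response of the positive control SU9516; nearly all actives have a fitted effect of over 60% in size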
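Alpha7betagal+/- myoblasts (passage 13) were plated 16-24 hr, then exposed to compounds (1:260 dilution of DMSO stock) for 48 hours at 37C. After MPER lysis, β-galactosidase reporter activity was read as FDG fluorescence (ex 480/em 540) after 30 minutes.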
DRD3 antagonist: antagonists of human D3 dopamine receptor; D3R cells, DiscoveRx beta-arrestin luminescence, antagonist mode; active compounds read low; max response, negative = inhibition, %; 360,000 tested, 2.5% active; in the data active = max response below about -50%; inconclusive = no clear call, values can overlap the other calls; also: % is scaled to controls: 0 for no effect and ±100 for the full control effect
Target sequence (P35462 whole entry, looked up): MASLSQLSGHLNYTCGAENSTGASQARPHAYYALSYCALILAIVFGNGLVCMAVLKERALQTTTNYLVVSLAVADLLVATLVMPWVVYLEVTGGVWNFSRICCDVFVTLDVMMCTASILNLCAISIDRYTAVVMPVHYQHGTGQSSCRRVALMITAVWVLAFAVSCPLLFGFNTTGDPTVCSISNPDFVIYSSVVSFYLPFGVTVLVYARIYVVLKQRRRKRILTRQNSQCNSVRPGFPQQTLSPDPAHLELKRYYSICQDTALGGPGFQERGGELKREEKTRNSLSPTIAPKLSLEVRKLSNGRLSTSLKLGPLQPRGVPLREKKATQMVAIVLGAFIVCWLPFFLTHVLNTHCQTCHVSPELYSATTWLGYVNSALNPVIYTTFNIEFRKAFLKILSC
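Cells plated overnight at 1500 cells/well, then exposed to library compounds with dopamine controls for 90 minutes at 37 degrees C. DiscoveRx reagent added for 30–60 minutes at room temperature; luminescence read, quantitative HTS format.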
D3 ag: activates the human D3 dopamine receptor. AID 652048. max activation, %. P35462. D3R DiscoveRx beta-arrestin cells, luminescence, 90 min. 410,000 tested, 0.58% active; in the data active = max activation above about 30%; also: 0% is about no effect
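Agonist-mode cell screen: cells plated at 1500/well and incubated overnight at 37 °C, then exposed to library compounds for 90 min at 37 °C. Detection reagent was added for 30–60 min at room temperature, and luminescence was read.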
The depositor's hits bear a star.

Screening Nc1ncnc2c1ncn2[C@@H]1O[C@H](CCC(=O)NCc2ccccc2)[C@@H](O)[C@H]1O returned DRD3 antagonist -93* and D3 ag -10.
COc1ccc(S(=O)(=O)N2CN3CCN(C3)C2)cc1OC was read as Integrin act MD -8%, DRD3 antagonist 8 and D3 ag -4.
CCN(Cc1ccccc1)C1CCN(Cc2ccc(SC)cc2)CC1 was read as Integrin act MD -12%, DRD3 antagonist -20 and D3 ag -9.
`O=C(CCCN1C(=O)C2CCCCN2C1=O)N1CCN(c2ccc([N+](=O)[O-])cc2)CC1` (stereo not given) gave Integrin act MD -20%, DRD3 antagonist -24 and D3 ag 0.
Cc1cc(F)ccc1-c1cc(C(=O)Nc2ccccc2)[nH]n1 was read as DRD3 antagonist -85* and D3 ag -12.
CCOc1cccc(OCCOCCN(C)C)c1 was read as Integrin act MD -5%, DRD3 antagonist -8 and D3 ag -4.
For Cc1ccc(C)c(Cc2c(C)nc3c(C(=O)N4CCOCC4)cnn3c2C)c1 the results were Integrin act MD 11%, DRD3 antagonist -9 and D3 ag 31*.
Screening Nc1nc(CN2CCN(Cc3ccccc3)CC2)nc(N2CCCc3ccccc32)n1 returned Integrin act MD inconclusive, DRD3 antagonist -21 and D3 ag -13.
`O=C(CCS(=O)(=O)c1nc(-c2cccs2)cc(C(F)(F)F)n1)Nc1ccc(F)c(Cl)c1` gave D3 ag -9.
CCCCNC(=O)c1onc(CSc2ccc(Cl)cc2)c1C(=O)NCCCC was read as Integrin act MD 15%, DRD3 antagonist -6 and D3 ag -13.
Screening Cc1cc(OC(C)C(=O)NCCCn2ccnc2)c2c(C)cc(=O)oc2c1 (stereo not given) returned Integrin act MD inconclusive, DRD3 antagonist -17 and D3 ag -1.
`O=C(Nc1nc2c(s1)CCCC2)c1ccc(N2C(=O)CCC2=O)cc1` gave Integrin act MD 22%, DRD3 antagonist -24 and D3 ag -2.
Screening Cc1[nH]c(=S)[nH]c(=O)c1CCCO returned Integrin act MD 43%, DRD3 antagonist 1 and D3 ag 12.
`Cc1ccc(Cl)cc1N1CCN(CC(=O)Nc2ccc(CN3CCCCC3)cc2)CC1` gave Integrin act MD -64%, DRD3 antagonist -65* and D3 ag -8.
O=C(Nc1ccc(F)cc1)c1nc(S(=O)(=O)Cc2ccccc2)ncc1Cl was read as Integrin act MD -63%, DRD3 antagonist -110* and D3 ag -22.
`CCOc1cc2[nH]c(=O)n(CCCC(=O)N3CCN(c4ccc(OC)cc4)CC3)c(=O)c2cc1OCC` gave D3 ag 30*.
`CCCCC(CC)CNC(=O)c1cccs1` (stereo not given) gave Integrin act MD 0%, DRD3 antagonist -17 and D3 ag -14.
Screening COc1ccc(-c2nc3c(C#N)c[nH]n3c2NC2CCCC2)cc1 returned D3 ag 50*.
`COc1cc(Cl)c(C)cc1NC(=O)CNC(C)c1ccccc1OC` (stereo not given) gave Integrin act MD -10%, DRD3 antagonist -12 and D3 ag -17.
`CCOC(=O)C1CCN(C(=O)Nc2ccc(OCc3ccccc3)cc2)CC1` gave Integrin act MD -23%, DRD3 antagonist -6 and D3 ag -3.
`COc1ccc(OC)c(CC(=O)Nc2ccc3c(c2)c(=O)n(C)n3Cc2cccc(C(F)(F)F)c2)c1` gave DRD3 antagonist -52* and D3 ag -19.
CCCNC(=O)COC(=O)c1ccc(S(=O)(=O)N2CCCC2)cc1 was read as Integrin act MD -29%, DRD3 antagonist 5 and D3 ag 0.
For CCCn1c(=O)c(C(=O)NCc2ccc3c(c2)OCO3)c(O)c2ccccc21 the results were Integrin act MD 0%, DRD3 antagonist 50 and D3 ag 3.
CC1(NC(=O)Nc2cc([N+](=O)[O-])ccc2O)CCS(=O)(=O)C1 (stereo not given) was read as Integrin act MD 3%, DRD3 antagonist -8 and D3 ag -1.
`CC(C)=CCN1CCN(CCC2=C(C)CCCC2(C)C)CC1CCO` (stereo not given) gave Integrin act MD -35%, DRD3 antagonist -90* and D3 ag -14.
Fc1ccc(NC(=S)NNc2ncc(C(F)(F)F)cc2Cl)c(F)c1 was read as Integrin act MD -81%, DRD3 antagonist -75* and D3 ag 5.
`CCOc1ccc(-c2nnc(NC(=O)c3ccc(OCC(C)C)c(OC)c3)o2)cc1` gave Integrin act MD -19%, DRD3 antagonist inconclusive and D3 ag 4.
`O=C(CSc1nccn1Cc1ccc(F)cc1)NC1CCCC1` gave Integrin act MD 18%, DRD3 antagonist 11 and D3 ag 5.
Cc1ccc(-c2cc(NC(=O)COc3ccc(Cl)c(C)c3)on2)cc1 was read as D3 ag -15.
CC(=O)Nc1cc(-c2cccc(C(=O)NCCN(C)C)c2)cn2c(-c3ccc(S(C)(=O)=O)cc3)cnc12 was read as DRD3 antagonist -8 and D3 ag 1.
Screening O=C(/C=C/c1ccc2ccccc2c1)c1ccoc1 returned Integrin act MD 22%, DRD3 antagonist 0 and D3 ag -1.
`O=C(Cc1ncc(C(F)(F)F)cc1Cl)NCCc1ccccn1` gave Integrin act MD 3%, DRD3 antagonist -19 and D3 ag -9.
Screening C=CCc1ccccc1OCCn1ccnc1 returned Integrin act MD 14%, DRD3 antagonist -52* and D3 ag 6.
CCOc1ccc(N/C(C)=C\C(=O)c2ccc3c(c2)OCCO3)cc1 was read as Integrin act MD 15%, DRD3 antagonist 8 and D3 ag 2.
`CCC(C)c1ccc(O)c(NC(=S)NC(=O)c2cccnc2)c1` (stereo not given) gave Integrin act MD 3%, DRD3 antagonist -63* and D3 ag -41.
`Cc1ccc(C)c(S(=O)(=O)N2CCN(C(=O)CSC(=S)N3CCCC3)CC2)c1` gave Integrin act MD -4%, DRD3 antagonist 1 and D3 ag -3.
CC1(C(=O)NS(=O)(=O)c2ccc(C#N)cc2)CCN1C(=O)Cc1ccsc1 (stereo not given) was read as DRD3 antagonist -2 and D3 ag -7.
CCN(CC)CCCN(C(=O)c1ccco1)c1nc(-c2ccc(C)cc2)cs1 was read as Integrin act MD -59%, DRD3 antagonist inconclusive and D3 ag -17.
COc1ccc(C)c(-n2c(=O)n(Cc3ccccc3)c(=O)c3[nH]cnc32)c1 was read as Integrin act MD 0%, DRD3 antagonist -97* and D3 ag -29.
O=C(O)CCSc1nnnn1-c1ccccc1 was read as Integrin act MD 10%, DRD3 antagonist -14 and D3 ag 4.
Screening CCc1c(O)nc(SCC(=O)Nc2cc(C)on2)n(-c2ccccc2)c1=O returned Integrin act MD -18%, DRD3 antagonist -9 and D3 ag 3.
